Data from the supplement of paper PMC6522484.
± gives the standard deviation of the averaged measurements.

How the values were obtained:
DLD1 [1] = assay: cell viability (CellTiter-Glo) relative to plate median (fraction of plate median); higher = more viable cells; conditions: 5 µM; treatment time 24 h; reporter: 7TFP
Method in brief: (§1)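 For this screen, colorectal cancer cell lines carrying stable lentiviral TCF/Wnt firefly luciferase reporters, either 7TFP or TCF4/Wnt, were seeded into 384-well plates. A day's wait of 24 h preceded addition of library compounds at a final 5 µM, which stayed on the cells for 24 h. Firefly luciferase or CellTiterGlo luminescence, read on parallel plates, was normalised to the plate median per well, and the reported value is the mean of two independent replicates.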

HCT116 = assay: as above; conditions: 5 µM; treatment time 24 h; reporter: TCF4/Wnt
Method in brief: as §1

SW480 [2] = assay: as above; conditions: 5 µM; treatment time 24 h; reporter: 7TFP
Method in brief: as §1

DLD1 [3] = assay: TCF/Wnt firefly luciferase reporter signal relative to plate median (fraction of plate median); higher = higher Wnt reporter signal; conditions: 5 µM; treatment time 24 h; reporter: 7TFP
Method in brief: as §1

SW480 [4] = assay: as above; conditions: 5 µM; treatment time 24 h; reporter: 7TFP
Method in brief: as §1

| Compound | cell viability (DLD1 [1]) | cell viability (HCT116) | cell viability (SW480 [2]) | TCF/Wnt firefly luciferase reporter signal (DLD1 [3]) | TCF/Wnt firefly luciferase reporter signal (SW480 [4]) |
| --- | --- | --- | --- | --- | --- |
| C[C@H]1CCC/C=C/C(=O)c2c(O)cc(O)cc2CC(=O)O1 [Dehydro-Curvularin] | 0.9905 ± 0.005 | 1.08 ± 0.014 | 1.02 ± 0.03 | 1.095 ± 0.0071 | 1 ± 0.07 |
| COc1cc(O)c(C(=O)/C=C/c2ccc(O)c(OC)c2)c(OC)c1 | 1.025 ± 0.0071 | 1.03 ± 0.083 | 1.1 ± 0.071 | 0.882 ± 0.11 | 0.894 ± 0.037 |
| CO/N=C(\C(=O)N[C@@H]1C(=O)N2C(C(=O)O)=C(COC(N)=O)CS[C@H]12)c1ccco1 | 0.915 ± 0.088 | 0.949 ± 0.023 | 0.938 ± 0.027 | 0.976 ± 0.1 | 1.13 ± 0.028 |
| CNCC[C@@H](Oc1ccccc1C)c1ccccc1 | 0.949 ± 0.073 | 0.941 ± 0.043 | 0.969 ± 0.021 | 1.02 ± 0.014 | 1.08 ± 0.042 |
| O=c1cc(CO)occ1O | 1.02 ± 0.057 | 1.13 ± 0.099 | 0.932 ± 0.011 | 0.952 ± 0.069 | 1.04 ± 0.083 |
| CC(N)C12CC3CC(CC(C3)C1)C2 (stereo not given) | 1.02 ± 0.028 | 0.986 ± 0.02 | 0.977 ± 0.025 | 0.962 ± 0.03 | 0.9945 ± 0.0078 |
| CC1=C(/C=C/C(C)=C/C=C/C(C)=C/C=C/C=C(C)/C=C/C=C(C)/C=C/C(=O)[C@]2(C)C[C@@H](O)CC2(C)C)C(C)(C)C[C@H](O)C1 | 0.98 ± 0.057 | 0.966 ± 0.1 | 0.997 ± 0.033 | 0.947 ± 0.058 | 1 ± 0.051 |
| CO/N=C(\C(=O)N[C@@H]1C(=O)N2C(C(=O)O)=C(COC(C)=O)CS[C@H]12)c1csc(N)n1 | 1.03 ± 0.035 | 1.07 | 0.969 ± 0.031 | 1.01 ± 0.11 | 0.856 ± 0.074 |
| COC(=O)c1c(OC)cc2c(c1C)Oc1c(Cl)c(OC(C)=O)c(Cl)c(C)c1C(=O)O2 | 0.935 ± 0.028 | 1.02 ± 0.088 | 0.9875 ± 0.0064 | 1.03 ± 0.042 | 0.968 ± 0.02 |
| CCOC(N)=O | 1.01 ± 0.021 | 1.04 ± 0.16 | 0.949 ± 0.018 | 1.035 ± 0.0071 | 0.982 ± 0.054 |
| CCN(CC)CCNC(=O)c1cc(S(C)(=O)=O)ccc1OC | 0.99 ± 0.13 | 1.025 ± 0.0071 | 1 ± 0.023 | 0.971 ± 0.084 | 0.925 ± 0.039 |
| C/C=C(\CO)C(=O)O[C@H]1[C@H](O)[C@@H](C(=O)OC)O[C@@H]2C[C@H]3O[C@@H](n4cnc5c(N)ncnc54)[C@H](OC)[C@H]3O[C@]21O [Herbicidin A] | 1.06 ± 0.014 | 0.843 ± 0.045 | 0.982 ± 0.054 | 0.933 ± 0.095 | 0.898 ± 0.064 |
| COc1ccc2c(c1)OCC(Cc1ccc(OC)c(OC)c1)C2=O (stereo not given) | 0.995 ± 0.05 | 1.1 ± 0.092 | 1.02 ± 0.044 | 0.997 ± 0.15 | 1.035 ± 0.0071 |
| CCOC(=O)c1c(C)cc(O)c(C=O)c1O | 0.945 ± 0.05 | 1.08 ± 0.014 | 0.9445 ± 0.005 | 0.865 ± 0.11 | 0.861 ± 0.11 |
| C=C(C)[C@@H]1C[C@H](O)[C@]2(C(=O)O)CC[C@]3(C)[C@H](C[C@H]4OC(=O)C[C@@H](O)[C@]5(C)[C@@H]4[C@@]3(C)CC[C@H]5C(=C)C)[C@@H]12 [22alpha-hydroxychiisanogenin (11)] | 0.883 ± 0.21 | 0.884 ± 0.14 | 0.984 ± 0.094 | 0.859 ± 0.2 | 0.922 ± 0.017 |
| CC(C)c1ccc2c(c1)CC[C@H]1[C@](C)(CN)CCC[C@]21C | 1.04 ± 0.028 | 1.07 ± 0.092 | 1.06 ± 0.028 | 1.18 ± 0.071 | 1.03 ± 0.13 |
| CN1CCN(CCCN2c3ccccc3Sc3ccc(Cl)cc32)CC1 | 1.02 ± 0.13 | 0.941 ± 0.098 | 1.09 ± 0.064 | 1.03 ± 0.054 | 0.929 ± 0.042 |
| C=C1C(=O)C[C@@H]2[C@@H]3CC[C@@H](C(=O)O)[C@@]12CC3(C)C [Terrecyclic Acid A] | 0.873 ± 0.051 | 0.919 ± 0.047 | 0.974 ± 0.022 | 0.957 ± 0.1 | 0.961 ± 0.044 |
| CCN(CC)CCOC(=O)C(c1ccccc1)c1ccccc1 | 0.982 ± 0.068 | 0.972 ± 0.054 | 0.917 ± 0.036 | 0.904 ± 0.14 | 0.929 ± 0.0057 |
| COc1ccc(C(=O)Oc2ccc(/C=N/NC(N)=O)cc2)cc1 [Anthramycin derivative (C16H15N3O4)] | 1.2 ± 0.2 | 0.991 ± 0.07 | 1.02 ± 0.071 | 0.938 ± 0.12 | 1.05 ± 0.028 |
| CCC(=O)OCC(=O)[C@@]1(OC(=O)CC)[C@@H](C)C[C@H]2[C@@H]3CCC4=CC(=O)C=C[C@]4(C)[C@@]3(F)[C@@H](O)C[C@@]21C | 1.015 ± 0.0071 | 1.03 ± 0.073 | 0.963 ± 0.018 | 0.876 ± 0.12 | 0.941 ± 0.014 |
| N[C@@H](CC(=O)N1CCn2c(nnc2C(F)(F)F)C1)Cc1cc(F)c(F)cc1F | 1.09 ± 0.042 | 0.997 ± 0.061 | 0.963 ± 0.041 | 0.95 ± 0.069 | 0.935 ± 0.081 |
| C[C@@H]1CC(=O)O[C@H](C)Cc2cc(O)cc(O)c2C(=O)O[C@H](C)CC(=O)O[C@H](C)Cc2cc(O)cc(O)c2C(=O)O[C@H](C)CC(=O)O1 | 0.982 ± 0.0014 | 0.997 ± 0.047 | 1.01 ± 0.026 | 1.05 ± 0.028 | 0.918 ± 0.042 |
| CC(C(=O)O)c1ccc2c(c1)[nH]c1ccc(Cl)cc12 (stereo not given) | 1.02 ± 0.063 | 1.03 ± 0.061 | 0.968 ± 0.0071 | 1.04 ± 0.042 | 1.09 ± 0.021 |
| CC(=O)/C(=C\c1ccccc1)CC(=O)O | 0.984 ± 0.037 | 1.03 ± 0.047 | 1 ± 0.05 | 0.894 ± 0.0085 | 0.996 ± 0.02 |
| Nc1ccc(S(=O)(=O)Nc2ccccn2)cc1 | 0.971 ± 0.11 | 0.949 ± 0.067 | 0.981 ± 0.055 | 1.12 ± 0.028 | 0.915 ± 0.076 |
| O=C(O)c1cc(=O)c2c(OCC(O)COc3cccc4oc(C(=O)O)cc(=O)c34)cccc2o1 | 1.04 ± 0.06 | 0.9275 ± 0.0021 | 1.09 ± 0.13 | 0.902 ± 0.036 | 1.01 ± 0.081 |
| C[C@H]1CC2C3CCC4=CC(=O)C=C[C@]4(C)[C@@]3(F)[C@@H](O)C[C@]2(C)[C@@]1(O)C(=O)COP(=O)(O)O (stereo not given in full) | 0.93 ± 0.063 | 0.942 ± 0.028 | 0.952 ± 0.029 | 1.03 ± 0.09 | 1.06 ± 0.028 |
| O=C(O)c1ccccc1 | 1.06 ± 0.096 | 1.02 ± 0.021 | 1.02 ± 0.014 | 1.12 ± 0.071 | 0.951 ± 0.037 |
| N[C@@H](CSCSC[C@H](N)C(=O)O)C(=O)O | 0.966 ± 0.013 | 0.915 ± 0.022 | 0.9935 ± 0.0092 | 1.05 ± 0.014 | 0.934 ± 0.048 |
